Test results from PubChem BioAssay AID651791 (National Center for Advancing Translational Sciences (NCATS), 2012).
Records with an inconclusive call do not appear. Activity calls are given as the source filed them. The call rests on the fitted dose curve; in most records, active means well fitted inhibition curve with a large enough effect; inconclusive means small, poorly fitted or top-dose-only effect; inactive means no such curve, though single readings can be large or run the other way.

Assay: InCell qHTS Assay for Inhibitors of the mTORC1 Signaling Pathway in MEF (Tsc2-/-, p53-/-) Cells: Hit Validation;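 further: phospho-S6 Ser235/236 signal normalized to propidium iodide cell count per well; nearly all actives have a fitted effect of over 75% in size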
Details: phospho-rpS6 immunofluorescence, 24 h; activity change, negative = inhibition: at 38.3 µM (top of the series)
Potency means the concentration at half of the fitted maximal effect.

**Q.** Which activity change, negative = inhibition does the source give for `Cc1nc2nncn2c(NCc2ccc(Cl)cc2)c1C` here?
**A.** -100%

**Q.** For `COC(=O)c1c(C)oc2ccc(N(C(=O)c3ccncc3)S(=O)(=O)c3ccc(OC)cc3)cc12`, which activity change, negative = inhibition is on record?
**A.** -25.4%

**Q.** With `CCOC(=O)N1CCN(Cc2nc3cc(NC(=O)c4ccccc4OC)ccc3n2C(C)C)CC1` as the compound, how does the activity change, negative = inhibition read?
**A.** -100%

**Q.** Which activity change, negative = inhibition does the source give for `Cc1ccc(C)c(S(=O)(=O)NCC(c2ccco2)S(=O)(=O)c2ccc(F)cc2)c1` (stereo unspecified) here?
**A.** -100%

**Q.** With `COc1ccccc1NC(=O)CSc1ccc(-c2ccccn2)nn1` as the compound, how does the activity change, negative = inhibition read?
**A.** -100%

**Q.** Which activity change, negative = inhibition does the source give for `Cc1ccc(-n2ncc(C(=O)NCCCN3CCc4ccccc4C3)c2C2CCN(C(=O)OC(C)(C)C)CC2)c(C)c1` here?
**A.** -100%

**Q.** For `Cc1cccc(Cn2cc(C(=O)Nc3ccc(F)c(C(F)(F)F)c3)ccc2=O)c1`, which activity change, negative = inhibition is on record?
**A.** -100%

**Q.** For `Cc1ccc(CS(=O)(=O)c2ncc(Cl)c(C(=O)Nc3nnc(C(C)C)s3)n2)cc1`, which Potency is on record?
**A.** 6.56 µM (active)

**Q.** For `CCOc1ccc(-c2cnc(NCc3ccc(C(F)(F)F)cc3)n2C)cc1`, which activity change, negative = inhibition is on record?
**A.** -100%

**Q.** Which Potency does the source give for `COc1ccc2nc(NC(=O)c3nc(S(=O)(=O)Cc4ccccc4F)ncc3Cl)sc2c1` here?
**A.** 2.33 µM (active)

**Q.** For `COc1ccc(-n2ncc3c(NCCCOC(C)C)ncnc32)cc1`, which activity change, negative = inhibition is on record?
**A.** -100%

**Q.** Which activity change, negative = inhibition does the source give for `COc1ccc(C(=O)Nc2ccc3c(c2)N(C)C(=O)c2ccccc2S3)cc1OC` here?
**A.** -100%

**Q.** Which Potency does the source give for `CCc1ccc(NC(=O)C2CCCN(S(=O)(=O)c3c(C)noc3/C=C/N(C)C)C2)cc1` (stereo unspecified) here?
**A.** 14.7 µM (active)

**Q.** With `Cc1ccc(S(=O)(=O)c2nnn3c2nc(NCc2cccs2)c2sccc23)cc1` as the compound, how does the activity change, negative = inhibition read?
**A.** -100%

**Q.** Which activity change, negative = inhibition does the source give for `CC1C(=O)Nc2ccc(S(=O)(=O)Nc3ccccc3Br)cc2NC1=O` (stereo unspecified) here?
**A.** -100%

**Q.** With `COc1cc2c(cc1OC)n(CC(=O)c1ccc(F)cc1)c(=O)n1nc(CCn3nc(C)cc3C)nc21` as the compound, how does the activity change, negative = inhibition read?
**A.** -100%

**Q.** For `Oc1ccc(NCc2ccc(OCc3ccccc3Cl)cc2)cc1`, which activity change, negative = inhibition is on record?
**A.** -100%

**Q.** With `CC(=O)C1=C(c2ccc(Cl)c(Cl)c2)N(C(C)=O)n2c(C)nnc2S1` as the compound, how does the Potency read?
**A.** 7.36 µM (active)

**Q.** For `COc1ccc(Nc2cc(C)nc(-n3nc(C)cc3C)n2)cc1Cl`, which activity change, negative = inhibition is on record?
**A.** -100%

**Q.** With `CC(CNC(=O)c1ccc(Nc2nc3ccccc3n3nnnc23)cc1)c1ccccc1` (stereo unspecified) as the compound, how does the activity change, negative = inhibition read?
**A.** -100%

**Q.** For `COc1ccc(S(=O)(=O)NCCc2sc3nc(-c4ccc(C)cc4)nn3c2C)cc1F`, which activity change, negative = inhibition is on record?
**A.** -100%
